# Reference: the supplement of paper PMC6555819
# System: THRa homodimer (NR concentration 90 nM)
# Assay: PBM binding z-score (relative to random genomic background probes); higher = stronger binding; sequences stand for … in GC…GCGATTGACAGCGTAGAATGAAGG
# In short: (§1)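 For binding z-scores, the reference was random background probes on custom Agilent 4×180K protein-binding microarrays. These arrays were incubated 1 h with ligand-free nuclear receptor dimers in PBS pH 7.4, 2% milk, 0.02% Triton X-100, 1 mM DTT, 0.2 mg/mL BSA and 0.4 mg/ml salmon testes DNA. Fluorescence was scanned after antibody detection of each partner (one per run) and regression-normalized.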
row,Sequence,PBM binding z-score
1,ATATGTAGGTTTCATCCGGGTCATTCAGGCTATG,2.18
2,CCTACTGGGTCAAGGTCATTGATCAGTCAAAGCA,3.31
3,AGTCAAAGTTAACTAGGTAACGTAAGATTCAGCT,-0.252
4,CCTACTGGGCCATTTAGAGGTCATTGATCATATG,1.7
5,CCTTACGGCTCACTGACAGGTTATAGCATTTGGA,0.195
6,CCTAGCAGGCCAACCTGGGTCACTCAAGGCTTGA,0.233
7,GCATATAGGTAATACAATGTGAAAGTCCGATTGT,-0.105
8,ATCTAAAGGTCGAGGTGAGTATAGAGAAAGGGAA,1.31
9,ATCTCTAGGTAAAGATAATTCAGTGAATGCAAAT,0.0536
10,ATCGAAAGGTCGACGAGGTGAGCATACACCGTTT,1.18
11,ATCCCTAGGTAAAAGTTCAGTGAATCCCGAGGAT,0.117
12,CGTCCAAGGTCAGCAGGTCAGTGAAAGCGACGTG,2.28
13,CCTGCTGGGCCATCAGGTCATTGATATCAACGTT,2.31
14,GCAGATAGGTAATACAAGGTGAAAGTCCGATTGT,0.853
15,TCTCGGAGGACACGAAAGGTCAGGGCTCGACATC,2
16,CGAACTTGGTCATCCAGGACAGTGAATACATTGA,1.02
17,TCATATAGGTCAAGGTGAAAGTCGAACGATATGA,1.36
18,TCATATAGGTAAACAGGTGAAAATCCGTAAGTTA,0.391
19,ACAAGTTGGTCAGCTGAGGTCACACACAATTCGG,5.16
20,CCTACTGGGCCATCAGGACATTGATATCAACGTT,1.27

row,Sequence,PBM binding z-score
1,TCTATTAGTTGAGTAGGGCAACCGAAACAGCGGA,-0.445
2,CGAACGAGGGCATGAGATGATAGCAAATGCCGAT,-0.224
3,TCTTGTACATCAAAGGTTAAGAAAGCCGAAGCCT,-0.039
4,AGTAGCAGGCCAAGTTTGGGTCACTCAAACAAAG,1.08
5,GCAGTCAGGTGAAACGCAGGTAACTCAGGGTGGC,0.308
6,ATATGTAGGTTATCGGGTCAATCAGTTTGCGCAT,2.53
7,CAAACTAGGTCAAGAGGTCAACGTCCGCTTCCCG,2.96
8,GCGACTGCGGCAAAGCAGGTTACCATAAGGTTGG,-0.402
9,TCTAGCAGGCCAGAGGGTCACTTAAGAGGTACGG,-0.266
10,CCTACTGGGCCACGAAATGTCATTGATTCAGTGA,-0.319
11,TCGAGTAGGTTACCAATGGGTCATTCAGCTTTCT,-0.434
12,GGAACGTGGGCAAGTTGATAGCAGAGTTTGATGG,-0.691
13,ATCTCTAGGTAAAGTTAAGTGAAAGATCGATAGA,-0.14
14,CCTACTGAGCCAAGGTCATTGATCAGTCAAAGCA,2.49
15,CATGCTAGGTCATGGTCAGCTAATCTACAGTATG,1.06
16,GCAGACAGGTGAAACGCAGGTTACTCAGGGTGGC,-0.27
17,CAAACTAGATCAAGAGGTCAAAGTCCGCTTCCCG,1.67
18,TCTCGGAGGACACGAAAGGACAGAGCTCGACATC,0.669
19,ATATGTAGGTTAGCTGGGGTCATTCAAACTAGGC,3.52
20,GGAACGAGGGCATTCGTGTTGATAGCATGGCGAT,-0.391

# System: VDR homodimer (NR concentration 270 nM)
# Assay: as above
# In short: as §1
row,Sequence,PBM binding z-score
1,ATATGTAGGTTTCATCCGGGTCATTCAGGCTATG,3.21
2,CCTACTGGGTCAAGGTCATTGATCAGTCAAAGCA,4.04
3,AGTCAAAGTTAACTAGGTAACGTAAGATTCAGCT,-0.183
4,CCTACTGGGCCATTTAGAGGTCATTGATCATATG,3.36
5,CCTTACGGCTCACTGACAGGTTATAGCATTTGGA,-0.0205
6,CCTAGCAGGCCAACCTGGGTCACTCAAGGCTTGA,-0.163
7,GCATATAGGTAATACAATGTGAAAGTCCGATTGT,0.523
8,ATCTAAAGGTCGAGGTGAGTATAGAGAAAGGGAA,0.632
9,ATCTCTAGGTAAAGATAATTCAGTGAATGCAAAT,-0.00622
10,ATCGAAAGGTCGACGAGGTGAGCATACACCGTTT,0.518
11,ATCCCTAGGTAAAAGTTCAGTGAATCCCGAGGAT,1.71
12,CGTCCAAGGTCAGCAGGTCAGTGAAAGCGACGTG,1.77
13,CCTGCTGGGCCATCAGGTCATTGATATCAACGTT,1.01
14,GCAGATAGGTAATACAAGGTGAAAGTCCGATTGT,0.0811
15,TCTCGGAGGACACGAAAGGTCAGGGCTCGACATC,0.976
16,CGAACTTGGTCATCCAGGACAGTGAATACATTGA,0.3
17,TCATATAGGTCAAGGTGAAAGTCGAACGATATGA,0.356
18,TCATATAGGTAAACAGGTGAAAATCCGTAAGTTA,0.265
19,ACAAGTTGGTCAGCTGAGGTCACACACAATTCGG,3.37
20,CCTACTGGGCCATCAGGACATTGATATCAACGTT,0.257

row,Sequence,PBM binding z-score
1,TCTATTAGTTGAGTAGGGCAACCGAAACAGCGGA,-0.411
2,CGAACGAGGGCATGAGATGATAGCAAATGCCGAT,0.831
3,TCTTGTACATCAAAGGTTAAGAAAGCCGAAGCCT,0.246
4,AGTAGCAGGCCAAGTTTGGGTCACTCAAACAAAG,0.19
5,GCAGTCAGGTGAAACGCAGGTAACTCAGGGTGGC,-0.682
6,ATATGTAGGTTATCGGGTCAATCAGTTTGCGCAT,2.85
7,CAAACTAGGTCAAGAGGTCAACGTCCGCTTCCCG,3.84
8,GCGACTGCGGCAAAGCAGGTTACCATAAGGTTGG,-0.315
9,TCTAGCAGGCCAGAGGGTCACTTAAGAGGTACGG,0.361
10,CCTACTGGGCCACGAAATGTCATTGATTCAGTGA,-0.54
11,TCGAGTAGGTTACCAATGGGTCATTCAGCTTTCT,0.102
12,GGAACGTGGGCAAGTTGATAGCAGAGTTTGATGG,0.343
13,ATCTCTAGGTAAAGTTAAGTGAAAGATCGATAGA,0.368
14,CCTACTGAGCCAAGGTCATTGATCAGTCAAAGCA,3.65
15,CATGCTAGGTCATGGTCAGCTAATCTACAGTATG,0.15
16,GCAGACAGGTGAAACGCAGGTTACTCAGGGTGGC,-0.446
17,CAAACTAGATCAAGAGGTCAAAGTCCGCTTCCCG,3.23
18,TCTCGGAGGACACGAAAGGACAGAGCTCGACATC,-0.424
19,ATATGTAGGTTAGCTGGGGTCATTCAAACTAGGC,5.71
20,GGAACGAGGGCATTCGTGTTGATAGCATGGCGAT,1.87
